# Results filed as inconclusive are left out. Where a call stands in place of a potency, no number is given. Unmarked numbers belong to inactive results. Active and inactive are the calls of the source. Calls follow the shape of the dose curve; as a rule, active = well fitted curve in the direction sought with a large enough effect; inconclusive = small, poorly fitted or top-dose-only effect, or another doubt; inactive = no such curve, though single readings can be large; an effect the other way counts as inactive or inconclusive.
# Key:
# [1] = biological target: Rap guanine nucleotide exchange factor 3 (Homo sapiens) (UniProt O95398); assay: Confirmatory qHTS for agonist of cAMP-regulated guanine nucleotide exchange factor 3 (EPAC1) (AID 1645881); conditions: EPAC1 Rap1B BODIPY-GDP exchange fluorescence; series mostly up to 154 µM; also: nearly all actives have a fitted effect of over 75% in size; also: potency is read from the fitted curve at half-maximal effect;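 as to activation: EPAC1 catalysed release of BODIPY-GDP from Rap1B seen as fluorescence loss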
# Sequence of Rap guanine nucleotide exchange factor 3 (Homo sapiens) (O95398 whole entry, looked up): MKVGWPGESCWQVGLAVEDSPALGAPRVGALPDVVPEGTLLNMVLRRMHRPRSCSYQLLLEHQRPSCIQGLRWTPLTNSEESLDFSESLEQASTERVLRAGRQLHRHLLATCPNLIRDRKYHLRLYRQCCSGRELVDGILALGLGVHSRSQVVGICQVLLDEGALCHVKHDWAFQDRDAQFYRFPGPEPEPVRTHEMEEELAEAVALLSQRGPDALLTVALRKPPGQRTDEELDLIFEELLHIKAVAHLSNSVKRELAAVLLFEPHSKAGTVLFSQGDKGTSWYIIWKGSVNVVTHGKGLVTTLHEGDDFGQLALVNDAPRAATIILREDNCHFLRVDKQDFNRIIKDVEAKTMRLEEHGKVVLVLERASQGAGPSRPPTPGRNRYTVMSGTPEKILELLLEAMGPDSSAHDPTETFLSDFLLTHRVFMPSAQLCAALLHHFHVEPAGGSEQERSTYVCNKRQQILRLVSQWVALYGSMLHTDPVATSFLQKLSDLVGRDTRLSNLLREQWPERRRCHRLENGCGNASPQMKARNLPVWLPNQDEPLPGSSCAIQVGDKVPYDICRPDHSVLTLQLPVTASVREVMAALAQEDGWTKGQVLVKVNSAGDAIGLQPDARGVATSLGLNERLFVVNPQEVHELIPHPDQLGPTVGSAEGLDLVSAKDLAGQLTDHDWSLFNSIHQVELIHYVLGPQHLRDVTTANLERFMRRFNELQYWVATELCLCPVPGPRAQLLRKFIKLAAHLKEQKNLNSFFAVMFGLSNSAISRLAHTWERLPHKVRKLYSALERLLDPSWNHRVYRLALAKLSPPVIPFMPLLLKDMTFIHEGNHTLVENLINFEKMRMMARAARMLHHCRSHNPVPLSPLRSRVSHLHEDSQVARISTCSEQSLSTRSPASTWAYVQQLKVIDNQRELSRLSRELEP
# [2] = biological target: Rap guanine nucleotide exchange factor 4 (Homo sapiens) (UniProt Q8WZA2); assay: Confirmatory qHTS for agonist of cAMP-regulated guanine nucleotide exchange factor 4 (EPAC2) (AID 1645884); conditions: EPAC2 GEF activity, Rap1B-BODIPY-GDP fluorescence; series mostly up to 154 µM;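 also: nucleotide exchange releases bodipy-GDP from Rap1 and this lowers its fluorescence; nearly all actives have a fitted effect of over 65% in size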
# Sequence of Rap guanine nucleotide exchange factor 4 (Homo sapiens) (Q8WZA2 whole entry, looked up): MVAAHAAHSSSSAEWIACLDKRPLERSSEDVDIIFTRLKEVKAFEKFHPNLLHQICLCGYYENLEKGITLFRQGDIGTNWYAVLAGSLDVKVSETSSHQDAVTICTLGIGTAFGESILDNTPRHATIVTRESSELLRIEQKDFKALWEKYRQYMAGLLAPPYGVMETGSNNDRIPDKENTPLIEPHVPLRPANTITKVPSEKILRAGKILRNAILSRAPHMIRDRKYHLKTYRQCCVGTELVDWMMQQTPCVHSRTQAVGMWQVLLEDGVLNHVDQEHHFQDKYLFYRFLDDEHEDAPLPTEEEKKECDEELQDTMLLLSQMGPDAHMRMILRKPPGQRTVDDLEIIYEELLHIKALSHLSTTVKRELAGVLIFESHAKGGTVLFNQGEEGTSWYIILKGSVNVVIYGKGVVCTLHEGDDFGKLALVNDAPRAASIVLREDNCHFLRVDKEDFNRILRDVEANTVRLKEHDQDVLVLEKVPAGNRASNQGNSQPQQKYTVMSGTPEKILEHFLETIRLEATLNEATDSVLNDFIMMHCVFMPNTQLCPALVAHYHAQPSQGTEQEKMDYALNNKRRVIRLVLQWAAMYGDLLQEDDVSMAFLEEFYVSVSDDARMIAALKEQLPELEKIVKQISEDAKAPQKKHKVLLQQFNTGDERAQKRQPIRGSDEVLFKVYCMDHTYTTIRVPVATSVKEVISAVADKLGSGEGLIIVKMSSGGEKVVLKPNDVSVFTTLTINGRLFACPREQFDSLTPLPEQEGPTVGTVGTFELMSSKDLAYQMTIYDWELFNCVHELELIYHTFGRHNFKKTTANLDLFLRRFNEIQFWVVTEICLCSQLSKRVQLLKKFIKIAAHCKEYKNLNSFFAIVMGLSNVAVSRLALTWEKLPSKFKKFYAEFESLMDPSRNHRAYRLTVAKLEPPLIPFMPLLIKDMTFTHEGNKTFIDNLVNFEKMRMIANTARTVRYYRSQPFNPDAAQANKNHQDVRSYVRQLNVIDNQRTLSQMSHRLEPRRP
# [3] = biological target: Rap guanine nucleotide exchange factor 4 (Homo sapiens) (UniProt Q8WZA2); assay: Confirmatory qHTS for antagonist of cAMP-regulated guanine nucleotide exchange factor 4 (EPAC2) (AID 1645885); conditions: EPAC2 Rap1B-BODIPY-GDP exchange fluorescence, biochemical; series mostly up to 12.7 µM; also: nearly all actives have a fitted effect of over 25% in size; also: potency is read from the fitted curve at half-maximal effect
# [4] = biological target: Rap guanine nucleotide exchange factor 3 (Homo sapiens) (UniProt O95398); assay: Counterscreen qHTS for antagonist of cAMP-regulated guanine nucleotide exchange factor 3 (EPAC1) (AID 1645888); conditions: Rap1B-BODIPY-GDP nucleotide exchange, fluorescence; series mostly up to 154 µM;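 also: fluorescence loss as bound BODIPY-GDP is released from Rap1B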
# Procedure, shortened: (§1)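 Measured: fluorescence of BODIPY-GDP bound to Rap1B, which falls as exchange proceeds. Conditions include 50 uM competing GDP, 5 and 30 min reads, and a later cAMP challenge for antagonist detection.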
# [5] = biological target: Rap guanine nucleotide exchange factor 3 (Homo sapiens) (UniProt O95398); assay: Counterscreen qHTS for agonist of cAMP-regulated guanine nucleotide exchange factor 3 (EPAC1) (AID 1645889); conditions: EPAC1 Rap1B-BODIPY-GDP exchange, fluorescence; series mostly up to 154 µM; also: nearly all actives have a fitted effect of over 40% in size
# Procedure, shortened: as §1
Structure (SMILES),Potency [1],activation [2],Potency [3],"activity change, negative = inhibition [4]",activation [5],Potency [2],Potency [4],Potency [5],outcome [3]
COc1ccc(NC(=O)CN2CCN(c3c(C)cc(C)cc3C)CC2)cc1,inactive,"7.83% [at 17.1 µM, percent relative to cAMP agonist control]",inactive,9.75% [at 30.8 µM],16.1% [at 30.8 µM],,,,
CCCCn1c(N)c(N(CCC(C)C)C(=O)c2ccc(COc3ccccc3)o2)c(=O)[nH]c1=O,inactive,"1.71% [at 17.1 µM, percent relative to cAMP agonist control]",inactive,1.42% [at 30.8 µM],7.33% [at 30.8 µM],,,,
CCOc1ccc(NC(=O)CN(C)S(=O)(=O)c2ccc(-c3ccc(=O)[nH]n3)s2)cc1,100 µM (active),,inactive,,,inactive,inactive,inactive,
Cc1ccccc1CN(C)CC(=O)Nc1c(C)cccc1C(C)C,inactive,"7.02% [at 17.1 µM, percent relative to cAMP agonist control]",inactive,-6.66% [at 30.8 µM],-4.69% [at 30.8 µM],,,,
CSc1cccc(NC(=O)Cn2nnc(C(=O)NCCc3ccccc3)c2N)c1,inactive,,,,,inactive,inactive,inactive,inactive [at 12.7 µM]
COc1ccc(S(=O)(=O)Nc2ccccc2SC)cc1C,inactive,,10.7 µM (active),,,inactive,inactive,inactive,
CCCC(=O)Oc1c(S(=O)(=O)c2ccc(C)cc2)c(C)nn1C(C)(C)C,inactive,"12.6% [at 17.1 µM, percent relative to cAMP agonist control]",inactive,-10.7% [at 30.8 µM],5.13% [at 30.8 µM],,,,
Cc1nn(-c2ccccc2)c(C)c1-c1cc(C(=O)N/N=C/c2ccc(O)cc2)[nH]n1,inactive,"-7.34% [at 17.1 µM, percent relative to cAMP agonist control]",inactive,-7.56% [at 30.8 µM],9.11% [at 30.8 µM],,,,
COc1cc(/C=C2/SC(=S)N(CC(=O)O)C2=O)ccc1OC(=O)c1cccs1,inactive,,inactive,,,inactive,inactive,inactive,
CCOc1ccc(C(=O)N/N=C/c2cc(Cl)ccc2[N+](=O)[O-])cc1,inactive,"3.37% [at 17.1 µM, percent relative to cAMP agonist control]",inactive,-12.2% [at 30.8 µM],15.5% [at 30.8 µM],,,,
O=C(Nc1cccc([N+](=O)[O-])c1)c1ccc2c(c1)C(=O)N(c1ccccn1)C2=O,inactive,"10.8% [at 17.1 µM, percent relative to cAMP agonist control]",inactive,-7.46% [at 30.8 µM],12.1% [at 30.8 µM],,,,
O=C(NCCc1c[nH]c2ccccc12)C(=O)Nc1cc2c3c(c1)CC(=O)N3CCC2,inactive,,inactive,,,inactive,inactive,inactive,
CCOC(=O)c1c(C)[nH]c(C(=O)OCC(=O)Nc2sccc2C(N)=O)c1C,inactive,,inactive,,,inactive,inactive,inactive,
Cc1cc2nc(-c3ccc(SCc4ccccn4)nc3)[nH]c2cc1C,inactive,"4.1% [at 17.1 µM, percent relative to cAMP agonist control]",inactive,1.95% [at 30.8 µM],19.2% [at 30.8 µM],,,,
O=C(Nc1ccc(Br)cc1C(=O)O)c1ccc2c(c1)C(=O)N(Cc1ccccc1)C2=O,inactive,,inactive,,,inactive,inactive,inactive,
CC(C)N1CCc2c(sc(NC(=O)c3ccc(S(=O)(=O)N4CCc5ccccc54)cc3)c2C(N)=O)C1,inactive,,inactive,,,inactive,inactive,inactive,
COc1ccc(Nc2nnc(-c3ccc(O)cc3)c3ccccc23)cc1,inactive,"5.03% [at 17.1 µM, percent relative to cAMP agonist control]",inactive,-17.5% [at 30.8 µM],26.4% [at 30.8 µM],,,,
Cc1ccc(-c2nc3ccc(C)cn3c2Cc2ccccc2C(F)(F)F)cc1,inactive,,inactive,,,inactive,inactive,inactive,
CC1CCCCN1S(=O)(=O)c1ccc(C(=O)Nc2nnc(-c3ccccc3Cl)o2)cc1 (stereo not given),inactive,"0% [at 17.1 µM, percent relative to cAMP agonist control]",inactive,-13.1% [at 30.8 µM],16.2% [at 30.8 µM],,,,

Structure (SMILES),Potency [1],activation [2],Potency [3],"activity change, negative = inhibition [4]",activation [5],Potency [2],Potency [4],Potency [5],outcome [3]
Cc1ccc(S(=O)(=O)N2[C@@H](c3ccc(C(C)(C)C)cc3)C(C(=O)O)=CC[C@H]2c2cccs2)cc1,inactive,,inactive,,,inactive,inactive,inactive,
Fc1cccc(Cc2c(-c3ccc(Cl)cc3)nc3ccc(Cl)cn23)c1,inactive,"7.12% [at 17.1 µM, percent relative to cAMP agonist control]",inactive,-4.02% [at 30.8 µM],23% [at 30.8 µM],,,,
COc1cc(/C=C2\SC(=O)N(CC(=O)Nc3ccc(C)cc3)C2=O)cc(Cl)c1OCC(=O)O,inactive,,inactive,,,inactive,inactive,inactive,
O=c1c2ccccc2nc(/C=C/c2cccnc2)n1Cc1ccccc1,inactive,"2.62% [at 17.1 µM, percent relative to cAMP agonist control]",inactive,-16.6% [at 30.8 µM],22.2% [at 30.8 µM],,,,
CCC(Oc1ccccc1)C(=O)Nc1ccccc1N1CCCC1 (stereo not given),inactive,,inactive,,,inactive,inactive,inactive,
Cc1ccc(NC(=O)Cn2nnc(-c3nc(-c4ccncc4)no3)c2N)c(C)c1,inactive,,inactive,,,inactive,inactive,inactive,
CCCCCC(=O)Nc1cccc(C2=NOC3(C2)C[C@@H](C(N)=O)N(C(=O)CC(c2ccccc2)c2ccccc2)C3)c1 (stereo not given in full),inactive,"9.87% [at 17.1 µM, percent relative to cAMP agonist control]",inactive,-21.4% [at 30.8 µM],34.5% [at 30.8 µM],,,,
CC1C(=O)N(Cc2cn(Cc3ccco3)nn2)CCS(=O)(=O)N1Cc1ccc(-c2cccnc2)cc1 (stereo not given),inactive,"-1.85% [at 17.1 µM, percent relative to cAMP agonist control]",inactive,0.588% [at 30.8 µM],21.5% [at 30.8 µM],,,,
CN(CC(=O)Nc1cccc(F)c1)C(=O)c1cccc(-n2cccc2)c1,inactive,"6.22% [at 17.1 µM, percent relative to cAMP agonist control]",inactive,-8.31% [at 30.8 µM],14.1% [at 30.8 µM],,,,
CC(=O)Nc1cccc(C(=O)/C=C/c2ccc(F)cc2)c1,inactive,,inactive,,,inactive,inactive,inactive,
O=C(O)c1cccc(N2C(=O)c3cc([N+](=O)[O-])cc4cc([N+](=O)[O-])cc(c34)C2=O)c1,inactive,,37.9 µM (active),,,inactive,inactive,inactive,
COc1ccc2oc(C(=O)Nc3ccc(N4CCOCC4)cc3)c(C)c2c1,inactive,"-0.0841% [at 17.1 µM, percent relative to cAMP agonist control]",inactive,7.62% [at 30.8 µM],8.1% [at 30.8 µM],,,,
CC(C)(C)c1ccc(C(=O)N/C(=C\c2cccc([N+](=O)[O-])c2)C(=O)Nc2cccc(C(=O)O)c2)cc1,inactive,"8.06% [at 17.1 µM, percent relative to cAMP agonist control]",inactive,-17.2% [at 30.8 µM],22.2% [at 30.8 µM],,,,
CC(=O)Nc1ccc(NC(=O)CNC(=O)COc2ccccc2)cc1,inactive,"14.1% [at 17.1 µM, percent relative to cAMP agonist control]",inactive,1.2% [at 30.8 µM],-0.338% [at 30.8 µM],,,,
Cc1ccc2oc(=O)n(Cc3ccccc3OC(C)C)c2c1,inactive,,7.57 µM (active),,,inactive,inactive,inactive,
Cc1cc2nc(-c3ccco3)c(Cc3cccc(F)c3)n2c(C)c1Br,inactive,"6.3% [at 17.1 µM, percent relative to cAMP agonist control]",inactive,-4.32% [at 30.8 µM],10.5% [at 30.8 µM],,,,
O=C(NCc1ccccc1)c1ccc2c(=O)[nH]c3c(C(=O)NCC4CCCO4)sc(=S)n3c2c1 (stereo not given),inactive,,inactive,,,inactive,inactive,inactive,
CC1=Nc2ccccc2N=C(NC(=O)/C=C/C(=O)O)C1c1ccccc1 (stereo not given),inactive,,0.0675 µM (active),,,inactive,inactive,inactive,
